Twelve sequences from the supplement of paper PMC6555819 can be followed below.

Common to all, as to test: PBM binding z-score (relative to random genomic background probes); higher = stronger binding; sequences stand for … in GC…GCGATTGACAGCGTAGAATGAAGG
The subject of experiment [1] is FXR:RXRa (NR concentration 270 nM, RXRa partner concentration 90 nM). The essentials:
(§1)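 Binding z-scores take random background probes as their reference. They come from custom Agilent 4×180K protein-binding microarrays incubated 1 h with ligand-free nuclear receptor dimers, with antibodies against each partner (one per run) detecting binding. Scanned fluorescence was regression-normalized.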

In experiment [2] the test system is LXRa:RXRa (NR concentration 270 nM, RXRa partner concentration 90 nM). The essentials:
as §1

The subject of experiment [3] is LXRa homodimer (NR concentration 270 nM). In short, it runs like this:
as §1

Experiment [4] concerns LXRb:RXRa (NR concentration 270 nM, RXRa partner concentration 90 nM). The essentials: as §1
The test system of experiment [5] is LXRb homodimer (NR concentration 270 nM). The essentials:
as §1

The subject of experiment [6] is PPARa:RXRa (NR concentration 270 nM, RXRa partner concentration 90 nM). In short, it runs like this: as §1
Experiment [7] concerns PPARg:RXRa (NR concentration 180 nM, RXRa partner concentration 90 nM). In short, it runs like this: as §1
For experiment [8], the system named is PPARg:RXRa 270nM:90nM, anti-RXR (NR concentration 270 nM, RXRa partner concentration 90 nM). The essentials:
as §1

Experiment [9] relates to PPARg:RXRa 30nM:10nM, anti-RXR (NR concentration 30 nM, RXRa partner concentration 10 nM). In short, it runs like this:
as §1

The subject of experiment [10] is PPARg:RXRa 90nM:30nM, anti-RXR (NR concentration 90 nM, RXRa partner concentration 30 nM). The essentials: as §1

On to ATATCTAGGTAAAGATAGTTCAGTGAATGCAAAT, for which the PBM binding z-score in experiment [1] came out at 0.0166; in experiment [2] it was 3.97; in experiment [3] it was 0.545; in experiment [4] it was 0.556; in experiment [5] it was 0.365; in experiment [6], 2.2. The PBM binding z-score came to 3.15 in [7], 1.99 in [8], 1 in experiment [9] and 1.6 in experiment [10].
On to GCATATAGGTAATACAAGGCGAAAGTCCGATTGT, for which the PBM binding z-score in [1] was 0.229; in experiment [2] it was 0.00213; in experiment [3], 0.175; in experiment [4] it was -0.106; in [5] it was -0.482; in experiment [6], 0.752. Further, the PBM binding z-score in experiment [7] was 0.874; in [8], 0.503; in experiment [9], 0.39; in [10], 0.229.
Regarding GCGTCTGGGGCATCAGCAGGTTACCATAACTTAA, the PBM binding z-score in [1] is -0.332; in [2], -0.363; in experiment [3], -0.529; in [4], 0.524; in [5], -0.962; in experiment [6], 0.996. Besides, the PBM binding z-score is 0.169 in experiment [7], 0.239 in experiment [8], -0.644 in experiment [9] and -0.174 in experiment [10].
TAGCCTAGGTCATTCGGCCAGTATAGTACGCATC: the PBM binding z-score in experiment [1] is 4.5; in experiment [2], 3.51; in [3] it was 1.18; in [4] it was 2.52; in experiment [5], 0.814; in experiment [6] it was 3.48. Besides, the PBM binding z-score was 2.78 in experiment [7], 2.43 in experiment [8], 0.539 in experiment [9] and 1.55 in [10].
GGAACGAGGGCATTCGAGTTGCTAGCATGGCGAT: the PBM binding z-score in [1] is 0.791; in experiment [2], 0.5; in experiment [3], -0.577; in experiment [4] it was -0.157; in experiment [5], -0.675; in experiment [6] it was 0.953. Further, the PBM binding z-score was 0.443 in experiment [7], 0.479 in experiment [8], -0.435 in [9] and -0.173 in experiment [10].
On to TCGAGTAGGTTAGTCGGGGCATTCGGCCAACATA, for which the PBM binding z-score is -0.18 in experiment [1]; -0.185 in experiment [2]; -0.523 in experiment [3]; 0.162 in [4]; -0.854 in experiment [5]; 0.505 in experiment [6]. Also, the PBM binding z-score in experiment [7] is -0.197; in experiment [8], 0.72; in experiment [9], 0.731; in experiment [10], 0.597.
On to GCAACTGGGGCAAAGCAGGTTACCATAAGGTTGG, for which the PBM binding z-score in experiment [1] was 0.393; in [2], 0.00585; in experiment [3], -0.385; in experiment [4], 0.511; in [5], -0.769; in [6], 2.06. Further, the PBM binding z-score was 2.61 in experiment [7], 2.77 in [8], 0.156 in experiment [9] and 1.77 in experiment [10].
Regarding TGTCAAAGTTCAATGGTAACGTAAGTATCCACAC, the PBM binding z-score in experiment [1] was 5.2; in experiment [2], 5.16; in experiment [3] it was 2.81; in experiment [4], 3.03; in [5], 0.934; in experiment [6], 4.31. In addition, the PBM binding z-score in [7] was 6.86; in experiment [8], 6.53; in experiment [9] it was 4.18; in [10] it was 6.12.
CGCCCAAGGTCAAAGGTCAGTGAAGAGATGACGG: the PBM binding z-score in experiment [1] was determined as 8.13; in experiment [2], 6.57; in experiment [3] it was 3.09; in [4], 6.44; in experiment [5], 1.72; in experiment [6], 7.07. Besides, the PBM binding z-score in [7] amounted to 10.1; in experiment [8], 8.16; in experiment [9] it was 7.42; in [10], 8.6.
For the sequence ATATGTGGGTTAGCTGGGGTCATTCAGACTAGGC, the PBM binding z-score is 4.69 in experiment [1]; 5.5 in [2]; 2.93 in experiment [3]; 4.93 in experiment [4]; 2.51 in experiment [5]; 5.09 in [6]. In addition, the PBM binding z-score turned out to be 5.17 in [7], 4.9 in [8], 2.27 in [9] and 4.19 in [10].
Take ATATGTAGGTTAGCTGCGGTCATTCAGACTAGGC: the PBM binding z-score in experiment [1] amounted to 1.46; in [2] it was 5.96; in experiment [3], 4.17; in [4], 2.56; in experiment [5] it was 0.134; in [6] it was 2.82. Further, the PBM binding z-score in experiment [7] was found to be 3.47; in experiment [8], 3.02; in [9] it was 0.942; in experiment [10], 2.27.
In the case of ATCTCTAGGTAAAGTTGAGTGAAAGATCGATAGA, the PBM binding z-score in [1] is 0.674; in [2], 0.644; in experiment [3], -0.0419; in experiment [4] it was 0.163; in experiment [5], 0.646; in experiment [6], 0.992. Moreover, the PBM binding z-score in [7] was 1.37; in experiment [8], 2.56; in experiment [9], 1.23; in [10] it was 2.07.
